# Screening results from PubChem BioAssay.
# KDM5B inh: inhibitors of human KDM5B histone demethylase. actives 2.6% (n = 220,000). Q9UGL1. KDM5B demethylase, FDH-coupled NADH fluorescence (FDH is formaldehyde dehydrogenase). AID 1347165. Potency, µM (series often up to 57.7 µM), hits mostly inhibitors; active means well fitted inhibition curve with a large enough effect; further: 0% is about no effect; nearly all actives have a fitted effect of over 70% in size
#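 Measured: NADH fluorescence change, 30 min, RT. System: KDM5BΔAP 200 nM final, H3K4me3 peptide, α-KG, Fe(II), ascorbate, NAD⁺ plus FDH, pH 7.5 HEPES. Compounds: titrated, 10 min pre-incubation with enzyme.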
# Numbers without * were called inactive; i = inactive. Many of the other results were omitted from the sample, so hits are more common in it than they were. Potency means the concentration at half of the fitted maximal effect.
SMILES,KDM5B inh
CCOC(=O)C1(Cc2ccccc2C(F)(F)F)CCN(C(C)Cc2cccc(C)n2)CC1 (stereo not drawn),i
O=C(Nc1ccc(Cl)nc1)c1ccn2cncc2c1,i
COC(=O)C1=C(C)OC(N)=C(C#N)C1c1ccc(C)cc1C (stereo not drawn),i
CC1C=CC(C)N1c1ncnc2c1CN(C1CCNC1)C(=O)CN2C (stereo not drawn),89.1µM*
Cc1cc2cccc(-c3nc(C4CCOC4)no3)c2o1 (stereo not drawn),22.4µM*
Cc1ccccc1C(=O)N1CCC(N2CCCNC2=O)CC1,i
Cc1ccc2nc(C)c(C)c(C(=O)NCc3nc(-c4ncccn4)no3)c2c1,28.2µM*
CCOc1cc(=O)n2c(c1C(=O)NCc1ccccc1F)CCCCC2,i
Cc1ccc(CC(=O)NC2CCN(c3cnn(C)c(=O)c3)CC2)cc1,i
Cc1ccc(C)c(CS(=O)(=O)Cc2nc(CC(C)C)no2)c1,i
O=C(Cc1ccc(F)cc1)NC1CCN(c2cc(-c3ccc(F)cc3)[nH]n2)CC1,i
O[C@@H]1CCN(c2nccc(C3(c4ccccc4Cl)CCNCC3)n2)C1,28.2µM*
N#Cc1cccc(C(=O)NCCCc2nc3ccccc3[nH]2)c1,i
CC(C)(C)C(=O)Nc1ccccc1C(=O)NCc1cccnc1,i
Cc1cccc2c(C(=O)N3CCN(Cc4ccccc4)CC3)cc(-c3cccnc3)nc12,i
COc1ncccc1-c1cc(-c2c(C)noc2C)cc2c1C(=O)N(C)C2=O,i
Cc1cc(N)ccc1C(C)C,i
O=[S+]([O-])(Nc1cccnc1)c1ccc2c(c1)OCCN(Cc1cncc(F)c1)C2,i
COc1cc(-c2cc3c(nc2-c2ccccc2)nc(C(=O)NC2CCN(C)CC2)n3C)ccn1,i
COCCCNC(=O)CCC(=O)NCCCOC,i
COc1cc2nc(CSCC(=O)N3CCCC3)[nH]c(=O)c2cc1OC,i
Cc1nc(CN2CC3(CCN(C)C3)c3cc(C(=O)NCc4cccs4)ccc32)cs1 (stereo not drawn),35.5µM*
Cc1noc2c(N3CCN(C)CC3c3ccccc3)cc(-c3cccnc3)nc12 (stereo not drawn),i
CCN1CCC2(CCC1=O)CN(c1ncnc3c1CCC3)CCN2C (stereo not drawn),i
O=C(N/N=C/c1cccs1)c1ccccc1,i
SMILES,KDM5B inh
CCc1ccc(NC(=S)Nc2ccc(C)c(S(=O)(=O)N(CC)CC)c2)cc1,i
COc1ccc(CN2CCC3(CC(=O)Nc4ccccc4N3)C2)cc1 (stereo not drawn),i
O=C(Cc1cccc(Cl)c1)N1CCCN(c2nc3ncccc3o2)CC1,i
Cc1cccc(Nc2nc3ccccc3nc2NS(=O)(=O)c2cccc3nsnc23)c1,i
COc1ccc(N(CC(=O)N2CCN(Cc3ccccc3)CC2)S(=O)(=O)c2ccc(F)cc2)cc1,i
O=C(NCC1CCCCC1)c1ccc2c(c1)N(S(=O)(=O)c1ccccc1)CC2,i
CC1(C(=O)NCc2cc3n(n2)CCCN(S(C)(=O)=O)C3)CCCCO1 (stereo not drawn),i
COc1ccc(CC(=O)N2CCC(Nc3nccnc3OC)CC2)cc1,28.2µM*
Cc1ccc(C)c(NC(=O)c2cc3n(n2)CC(c2ccc(Cl)cc2)OC3)c1 (stereo not drawn),28.2µM*
CN(C)C(=O)c1nc(-c2ccc(S(C)(=O)=O)cc2)c2ccccn12,i
Cc1ccc(-c2cn3c(n2)CO[C@@H](CNCc2ccc(-c4ccccn4)cc2)C3)cc1,i
CC(C)NC(=O)CN(C)C(=O)CCl,i
O=C(NCCCc1ccccn1)c1ccc2nc(-c3ccc(F)cc3)cn2c1,28.2µM*
COc1ccc(-c2nc(-c3c(C)noc3C)cc3c2cc(-c2ccccc2)n3C)cn1,28.2µM*
O=C(Cc1ccc(Cl)cc1Cl)N1CCN(c2ccccc2O)CC1,i
C=CCOc1cc(C)c2c(c1C)[C@H](O)C([C@H](C)C(=O)NCCOC)CC2 (stereo partly drawn),i
COc1ccc(S(=O)(=O)Nc2c(N3CCCC3)c3ccccc3oc2=O)cc1Cl,i
NS(=O)(=O)c1ccc(C(=O)NC(Cc2ccncc2)C2CC(O)C2)cc1 (stereo not drawn),i
Clc1ccccc1C1(c2ccnc(-c3ccccc3)n2)CCNCC1,i
O=c1cc(N2CCOCC2)oc2c(-c3ccccc3O)nccc12,i
CC(=O)N(c1nc(C)c(C(=O)Nc2ccc3[nH]ccc3c2)s1)C(C)C,i
O=C(Nc1ccccc1F)N1CC2CCC(C1)N2Cc1ccc(Cl)cc1,i
C=CCNc1nc(C(=O)OCc2ccc(C#N)cc2F)cs1,i
COCCN1C(=O)c2cccn2CC1CNC(=O)c1nccc2ccccc12 (stereo not drawn),i
c1cc(CNCCCn2ccnc2)ccn1,i
SMILES,KDM5B inh
CC(C(=O)N(C)Cc1ccccc1)S(=O)(=O)Cc1ccc(Cl)c(Cl)c1 (stereo not drawn),i
O=C(c1cccc(F)c1)N1CCN(c2cn[nH]c(=O)c2Cl)CC1,i
CCN(CC)S(=O)(=O)c1ccc(=O)n(Cc2cc(=O)oc3cc(C)ccc23)c1,i
CCOC(=O)Cn1c(CN2CCN(C(=O)OCC)CC2)nc2c1c(=O)n(C)c(=O)n2C,i
COc1ccc(CNC(=O)c2c(C)noc2-c2cccc(F)c2)cc1,i
c1coc(-c2noc(CN3CCCC3c3nc(-c4ccncc4)no3)n2)c1 (stereo not drawn),i
Cc1ccc(-c2ccc3nnc(CNC(=O)c4ccco4)n3n2)cc1,31.6µM*
CCC(C)c1ccc(NC(=O)CSc2ncnc3ccccc23)cc1 (stereo not drawn),i
CCC(C)Oc1ccccc1C1CC(=O)NC2=C1C(=O)CC(C)(C)C2 (stereo not drawn),i
O=C(Cn1nc(C(=O)O)c2ccccc2c1=O)NCc1ccc(Cl)cc1,i
CCCc1cc(=O)n2[nH]c(NC(=O)Cc3ccccc3)nc2n1,i
Cc1ccc(Cn2c(SCC(=O)O)nc3c2c(=O)[nH]c(=O)n3C)cc1,i
COc1ncccc1N1CC2(COCC(=O)N(Cc3cccc(OC(F)(F)F)c3)C2)C1,7.08µM*
O=C(c1ccsc1)N1CCCn2cc(-c3ccccc3F)nc21,i
Cc1nnc(-c2cc(-c3cccc(F)c3)ccn2)n1CCN1CCOCC1,i
Cc1cnc(-c2ccncc2)n1CCNC(=O)NCc1ccc(F)cc1,i
CC1CCN(S(=O)(=O)c2cn(CC(=O)Nc3ccc(F)cc3Cl)cn2)CC1,i
COCCC(=O)N1CCCn2cc(-c3cccc(C#N)c3)nc21,22.4µM*
CN(C)C[C@@H]1CN(Cc2ccncc2)C[C@H]1N,17.8µM*
COc1ccc(-c2nn(-c3ccccc3)cc2CN2CCC(C#N)CC2)c(F)c1,i
Cc1cc(C)cc(NC(=O)N2CCCC(Cn3c(C4CC4)nc4cccnc43)C2)c1 (stereo not drawn),i
CC(C)(C)c1nc(C(=O)NCc2cccnc2)n2ccncc12,100µM*
Cc1cc(C(=O)NCC(C)C)ccc1N,i
Cc1ccc2c(=O)cc(C(=O)Nc3sc4c(c3C#N)CCCC4)oc2c1C,i
Cc1ccc(CNC(=O)c2sccc2C)cn1,i
COc1ccccc1C(=O)N[C@@H]1CN(Cc2ccncc2)C[C@H]1CN(C)C,22.4µM*
